Screens from PubChem.
An excerpt weighted towards active compounds, which were near 3.7% of everything screened.
ATXN2 expr inh: ATXN2 expression inhibition. AID 1745845. Potency, µM (series often up to 57 µM), usual class: inhibitors. HEK-293 ATXN2-luciferase reporter, luminescence, 24 h. 360,000 tested, 0.72% active; also: nearly all actives have a fitted effect of over 55% in size
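ATXN2-luciferase reporter cells (luciferase flanked by upstream and downstream ATXN2 gene portions) were treated 24 h at 37 °C with compounds at up to 57 uM. SteadyGlo luminescence gave expression; GF-AFC fluorescence gave viability.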
S2 tox: reduces viability in counter-screen for ATXN expression inhibitors; 400,000 tested, 0.49% active; Potency, µM (highest dose often 56.7 µM), actives largely listed as cytotoxic; S2 cells (HEK-293 line with an ATXN2-luciferase reporter) viability, CellTiter-Fluor protease fluorescence, 24 h; AID 651635; also: nearly all actives have a fitted effect of over 40% in size
TGFb inhibitor: TGF-b pathway inhibition; Potency, µM (highest dose often 46.1 µM), most hits filed as inhibitors; AID 588855; 410,000 tested, 1.2% active; HepG2 CAGA-GFP TGF-b/SMAD3 reporter, GFP fluorescence, 18 h; TGF-beta stimulated, 500 pg/mL final; also: nearly all actives have a fitted effect of over 65% in size
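Per well, imaged GFP fluorescence of HEPG2 CAGA-GFP cells gives the signal; cells get compound, then TGF-beta (500 pg/mL final), 18 h at 37 degrees C; %Activity versus -TGF-beta and +DMSO controls.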
GLP1R ag: activates the human GLP-1 receptor; P43220; 380,000 tested, 0.007% active; HEK293 GLP-1R CRE-luciferase, luminescence, 4-6 h; cells express a hypersensitive GLP-1R form; Potency, µM (doses to about 45.6 µM), actives largely listed as activators
Target sequence (P43220 whole entry, looked up): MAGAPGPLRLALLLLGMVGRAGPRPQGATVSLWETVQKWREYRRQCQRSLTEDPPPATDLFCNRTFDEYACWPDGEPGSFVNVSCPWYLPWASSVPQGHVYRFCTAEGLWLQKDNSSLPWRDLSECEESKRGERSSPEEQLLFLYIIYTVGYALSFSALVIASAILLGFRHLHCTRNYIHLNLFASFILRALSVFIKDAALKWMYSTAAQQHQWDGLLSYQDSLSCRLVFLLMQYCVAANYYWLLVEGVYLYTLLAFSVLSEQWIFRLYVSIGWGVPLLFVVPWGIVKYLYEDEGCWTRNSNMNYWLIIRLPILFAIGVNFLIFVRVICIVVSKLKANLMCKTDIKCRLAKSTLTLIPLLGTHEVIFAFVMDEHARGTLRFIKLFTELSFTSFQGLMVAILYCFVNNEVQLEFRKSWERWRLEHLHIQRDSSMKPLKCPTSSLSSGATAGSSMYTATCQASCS
HepG2 tox: kills HepG2 cells in TGF-b inhibitor counter-screen. HepG2 CAGA-GFP viability, ATP luminescence, 18 h. Potency, µM (highest dose often 46.1 µM), most hits filed as cytotoxic. 410,000 tested, 0.76% active. AID 588856
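CellTiter-Glo luminescence gave cytotoxicity after 18 hours at 37 degrees C. The cells were HepG2 CAGA-GFP in 1% FBS DMEM, stimulated with 500 pg/mL TGF-beta after compound addition. %Activity was normalised to no-cell wells (complete cell-killing) and DMSO (no toxicity), and curves were fitted and classified.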
GLP-1R inv ag: inverse agonists of human GLP-1 receptor. HEK293 GLP-1R CRE-luciferase, luminescence, 24 h; GLP-1R form is constitutively active. Potency, µM (titrated, usually from 38.3 µM), actives largely listed as inhibitors. 410,000 tested, 1.6% active. AID 624417; also: nearly all actives have a fitted effect of over 55% in size
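Luminescence readout: a drop in cAMP-driven luciferase signal flags inverse agonism at a constitutively active GLP-1R stably expressed in HEK293. Compound exposure lasted 24 hr at 37 deg C, 5% CO2.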
Numbers stand for hits; ! = not active in a repeat. Calls follow the shape of the dose curve; as a rule, active = well fitted curve in the direction sought with a large enough effect; inconclusive = small, poorly fitted or top-dose-only effect, or another doubt; inactive = no such curve, though single readings can be large; an effect the other way counts as inactive or inconclusive.

How did COC(=O)C1=CN(Cc2ccc(F)cc2)C=C(C(=O)OC)C1c1cc(OC)c(OC)c(OC)c1 do in these assays?
ATXN2 expr inh: inactive; S2 tox: inactive; TGFb inhibitor: inactive; GLP1R ag: inactive; HepG2 tox: inactive; GLP-1R inv ag: inactive

Results for Cc1ccc(Nc2c(-c3ccccn3)nc3cc(C)ccn23)cc1 ?
ATXN2 expr inh: 3.55µM; S2 tox: inconclusive; TGFb inhibitor: inconclusive; GLP1R ag: inactive; HepG2 tox: inactive; GLP-1R inv ag: inconclusive

Results for COC(=O)c1cccc(C(=O)N2CCc3c(cnc(C)c3CNC(=O)/C=C/c3cccs3)C2)c1 ?
S2 tox: inactive

What do the screens show for `C1=CC2=NC34CCCCC3CC3=C(CCCC3)N4C2=CC1=NC1CCCCC1` (stereo not drawn)?
ATXN2 expr inh: inconclusive; TGFb inhibitor: inconclusive; GLP1R ag: inactive; HepG2 tox: inactive; GLP-1R inv ag: 10µM

What do the screens show for `Fc1ccccc1C1CC(c2ccco2)=Nc2ccccc2S1` (stereo not drawn)?
S2 tox: inconclusive; TGFb inhibitor: 17.8µM; GLP1R ag: inactive; HepG2 tox: inactive; GLP-1R inv ag: inactive

What do the screens show for `Cc1ccc(C(=O)C(C)OC(=O)C2CCN(c3ccc(C(F)(F)F)cn3)CC2)cc1C` (stereo not drawn)?
ATXN2 expr inh: inactive; S2 tox: inactive; TGFb inhibitor: inactive; GLP1R ag: inactive; HepG2 tox: inactive; GLP-1R inv ag: inconclusive

How did O=Cc1s/c(=N\S(=O)(=O)c2ccccc2)n(CCCCl)c1Cl do in these assays?
ATXN2 expr inh: inconclusive; S2 tox: 5.01µM; TGFb inhibitor: 3.98µM; GLP1R ag: inactive; HepG2 tox: 8.91µM; GLP-1R inv ag: 2.82µM

Results for CC(=O)O[C@H]1C[C@@H]2CC[C@H]3[C@H]4C[C@H]([N+]5(C)CCCCC5)[C@@H](OC(C)=O)[C@@]4(C)CC[C@@H]3[C@@]2(C)C[C@H]1[N+]1(C)CCCCC1 ?
ATXN2 expr inh: inactive

How did CN(c1nc2ccccc2nc1Cl)S(=O)(=O)c1ccccc1 do in these assays?
ATXN2 expr inh: inactive; S2 tox: inactive; TGFb inhibitor: inactive; GLP1R ag: inactive; HepG2 tox: inactive; GLP-1R inv ag: 10µM

How did C#C[C@]1(OC(C)=O)CC[C@H]2[C@@H]3CCC4=C/C(=N/O)CC[C@@H]4[C@H]3CC[C@@]21CC do in these assays?
ATXN2 expr inh: inconclusive; S2 tox: inconclusive; GLP1R ag: inactive

Results for CCOC(=O)[C@@H](C)N(C(=O)OC(C)(C)C)S(=O)(=O)N(Cc1ccccc1)[C@H](C(=O)OC)C(C)C ?
ATXN2 expr inh: inactive; S2 tox: inconclusive; TGFb inhibitor: 10µM!; GLP1R ag: inactive; HepG2 tox: inactive; GLP-1R inv ag: inconclusive

How did Cc1cc(=O)[nH]c2ccc(O)cc12 do in these assays?
TGFb inhibitor: inactive; HepG2 tox: inactive

How did OCCn1cc(-c2ccc3c(c2)CCC3=NO)c(-c2ccncc2)n1 do in these assays?
ATXN2 expr inh: inactive

What do the screens show for `C(#Cc1ccc(C#CCN2CCCC2)cc1)CN1CCCC1`?
ATXN2 expr inh: inactive; S2 tox: inconclusive; TGFb inhibitor: inactive; GLP1R ag: inactive; HepG2 tox: inactive; GLP-1R inv ag: 3.55µM

What do the screens show for `Cc1ccc(Cl)cc1NC(=O)C1CCCN(S(=O)(=O)c2c(C)noc2/C=C/N(C)C)C1` (stereo not drawn)?
ATXN2 expr inh: inactive; S2 tox: inactive; TGFb inhibitor: inactive; HepG2 tox: inactive; GLP-1R inv ag: inactive

What do the screens show for `CCOC(=O)C1=C(C)NC(C)=C(C(=O)OCC)C1/C=C/c1ccccc1`?
ATXN2 expr inh: inactive; S2 tox: inactive; TGFb inhibitor: inactive; GLP1R ag: inactive; HepG2 tox: inactive; GLP-1R inv ag: inactive

How did Clc1ccc2c(c1)c1cc(Cl)ccc1n2CN1CCOCC1 do in these assays?
ATXN2 expr inh: inactive; S2 tox: inactive; TGFb inhibitor: inactive; GLP1R ag: inactive; HepG2 tox: inactive; GLP-1R inv ag: 5µM
